According to PubChem BioAssay (NCI):
Compounds without any hit were thinned out: in the full panel of roughly 83,000, 20% have a hit.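 The test compound was applied at a single concentration to cells in 96-well plates for 48 hours, and percent growth was recorded.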 Unmarked numbers belong to inactive results. Activity calls are given as the source filed them. The calls were made as follows: active = growth percent below 10; inactive = the rest.

Columns and labels:
Test in all cases: NCI-60 one-dose screen, 48 h (100 = growth as untreated, 0 = no growth, -100 = all killed)
Conditions in all cases: 10 µM
SN12C renal = tested on: SN12C renal
UO-31 renal = tested on: UO-31 renal
TK-10 renal = tested on: TK-10 renal
ACHN renal = tested on: ACHN renal
CAKI-1 renal = tested on: CAKI-1 renal
A498 renal = tested on: A498 renal
MOLT-4 leukemia = tested on: MOLT-4 leukemia
SR leukemia = tested on: SR leukemia
OVCAR-8 ovarian = tested on: OVCAR-8 ovarian
OVCAR-5 ovarian = tested on: OVCAR-5 ovarian
OVCAR-4 ovarian = tested on: OVCAR-4 ovarian
SK-OV-3 ovarian = tested on: SK-OV-3 ovarian
IGROV1 ovarian = tested on: IGROV1 ovarian
OVCAR-3 ovarian = tested on: OVCAR-3 ovarian
HS 578T breast = tested on: HS 578T breast
NCI/ADR-RES ovarian = tested on: NCI/ADR-RES ovarian
T-47D breast = tested on: T-47D breast
CCRF-CEM leukemia = tested on: CCRF-CEM leukemia
RPMI-8226 leukemia = tested on: RPMI-8226 leukemia

| SMILES | growth (SN12C renal) | growth (UO-31 renal) | growth (TK-10 renal) | growth (ACHN renal) | growth (CAKI-1 renal) | growth (A498 renal) | growth (MOLT-4 leukemia) | growth (SR leukemia) | growth (OVCAR-8 ovarian) | growth (OVCAR-5 ovarian) | growth (OVCAR-4 ovarian) | growth (SK-OV-3 ovarian) | growth (IGROV1 ovarian) | growth (OVCAR-3 ovarian) | growth (HS 578T breast) | growth (NCI/ADR-RES ovarian) | growth (T-47D breast) | growth (CCRF-CEM leukemia) | growth (RPMI-8226 leukemia) |
| --- | --- | --- | --- | --- | --- | --- | --- | --- | --- | --- | --- | --- | --- | --- | --- | --- | --- | --- | --- |
| CO/N=C(/C(=O)NC1C(=O)N2C(C(=O)O)=C(COC(N)=O)CSC12)c1ccco1 (stereo not drawn) | 104% | 83.3% | 104% | 98.3% | 91.3% | 102% | 111% | 106% | 108% | 108% | 106% | 114% | 109% | 122% | 116% | 110% | 101% | – | – |
| N#CCCN1C/C(=C/c2ccc(Br)cc2)C(=O)/C(=C/c2ccc(Br)cc2)C1 | -51.2% (active) | -91.3% (active) | -29.1% (active) | -53.5% (active) | -7.84% (active) | -39.7% (active) | 2.26% (active) | – | -17.3% (active) | 2.15% (active) | 0.905% (active) | 9.84% (active) | – | -65.2% (active) | 12.4% | 16.8% | 6.33% (active) | -5.67% (active) | -14% (active) |
| O=C1Nc2ccccc2C1=NC1CCCCC1 | 107% | 55.5% | 107% | 97.9% | 79.3% | 109% | 111% | – | 98.1% | 106% | 96.3% | 95.4% | 88.5% | 103% | 116% | – | 83.1% | 108% | 103% |
| COc1ccc(Nc2nc3ccc(NC(=O)NC4CCCCC4)cc3[nH]c2=O)cc1 | 91.6% | 94.5% | 117% | 94.8% | 87.7% | 109% | – | 103% | 91.4% | 104% | 113% | 96.1% | 94.1% | 112% | 69.6% | – | 92.8% | 91.6% | 66.2% |
| N=C(N)c1ccc(-c2ccc(-c3cccs3)s2)cc1 | 85.9% | 17.1% | 67.8% | – | 85.2% | -25.9% (active) | -48.6% (active) | -35.6% (active) | -14% (active) | 67% | -19.8% (active) | 65.9% | 94.9% | 36.7% | 104% | 56.1% | 55.1% | -36.1% (active) | -30.9% (active) |
| c1ccc(CO[C@H]2CO[C@H]3[C@@H]2OC[C@H]3OCc2ccccc2)cc1 | 102% | 72.1% | 101% | 101% | – | 110% | 95.2% | 94.6% | 107% | 99.6% | 111% | 96% | 92.3% | 111% | 109% | 106% | 93.7% | 99.2% | – |
| CC(=O)N1C/C(=C/c2ccc(Cl)cc2)C(=O)/C(=C/c2ccc(Cl)cc2)C1 | -42.4% (active) | -88.8% (active) | -15.7% (active) | – | -15% (active) | -5.57% (active) | 0.236% (active) | -15.1% (active) | 4.95% (active) | 18.2% | 10.9% | -10.9% (active) | -55.7% (active) | -40.6% (active) | 14.5% | 10.4% | 30.1% | -13.3% (active) | -45.2% (active) |
| Cc1ccc(C(=O)Nc2cccc(F)c2)cc1NC(=O)C1(c2ncnc3[nH]ccc23)CC1 | 91.2% | 51.6% | 132% | 98.8% | – | 105% | 72.7% | – | 89.7% | 83.6% | 101% | 91.1% | 90.3% | 103% | 74% | 92% | 74.1% | 87.9% | 83.2% |
| Cn1c([N+](=O)[O-])cnc1/C=C1\Oc2cc(Cl)ccc2C1=O | -15.1% (active) | -35.2% (active) | -24.4% (active) | – | -21.1% (active) | 57.4% | – | 8.29% (active) | -13.3% (active) | 29.1% | 55% | -7.2% (active) | -22% (active) | -33.3% (active) | -2.19% (active) | -0.2% (active) | 86.6% | -0.667% (active) | 11.7% |
| Cc1ncc(-c2ccoc2)c(NC2CCCCCC2)n1 | 98.5% | 71.7% | 109% | – | 94.4% | 105% | 84% | 96.1% | 99.1% | 107% | 105% | 93.8% | 96.4% | 101% | 111% | 102% | 92% | 107% | 105% |
| COc1ccc(-c2nn(-c3cccc(NC(=O)Nc4ccc(Cl)c(C(F)(F)F)c4)c3)cc2-c2ccncc2)cc1Cl | 21.1% | -11.2% (active) | 10.3% | – | 9.1% (active) | -0.894% (active) | -6.09% (active) | -18.4% (active) | 1.48% (active) | 39.8% | 21.7% | 16.7% | 15.7% | -2.03% (active) | 33.8% | 9.26% (active) | -6.17% (active) | -3.16% (active) | -19.2% (active) |
| CCOC(=O)C(=Cc1ccc(Br)cc1)C(=O)OCC | -21% (active) | -85.7% (active) | 8.18% (active) | -81% (active) | – | -12.6% (active) | -8.75% (active) | -42% (active) | -22.4% (active) | 5.97% (active) | 0.0605% (active) | 34% | -82.1% (active) | -35.1% (active) | -16.3% (active) | 10.6% | -16.7% (active) | -29.1% (active) | -34.3% (active) |
| COc1cc(Cl)cc(-c2nn(-c3cccc(NC(=O)Nc4ccc(Cl)c(C(F)(F)F)c4)c3)cc2-c2ccncc2)c1 | 13.8% | 11.1% | 37.5% | – | 9.38% (active) | -9.18% (active) | -9.68% (active) | -27.5% (active) | 8.71% (active) | 19.2% | 16.6% | 12% | 30.2% | -22.6% (active) | 14.6% | 6.07% (active) | 8.1% (active) | 1.88% (active) | -29.1% (active) |
| N#Cc1ncc(Br)c(NC2CCCCCC2)n1 | 93.5% | 84.7% | 134% | – | 89.4% | 103% | 86.8% | 80.9% | 89.8% | 99.9% | 91.3% | 99.1% | 104% | 119% | 107% | 106% | 90.8% | 85% | 93.4% |
| CCN(CC)CCNC(=O)c1ccc(NC(C)=O)cc1 | 94.6% | 98.3% | 103% | – | 95.2% | 78.7% | 107% | 101% | 106% | – | 108% | 102% | 112% | 121% | 99.8% | – | 99.7% | 114% | 112% |
| CC(=O)CSC(C)=O | 100% | 91.3% | 122% | – | 91.6% | 99.1% | 105% | – | 108% | 106% | 98% | 110% | 99.2% | 115% | 101% | 111% | 103% | 94.8% | 93.2% |
